High-throughput results as filed in PubChem.
Hits are enriched below; roughly 5.4% of the tested compounds scored in any of these assays.
Gal4-VP16 FLuc = Gal4-VP16 reporter inhibition counter-screen. Drosophila S2 Gal4-VP16 UAS-luciferase, luminescence, 20 h. actives 3.5% (n = 310,000). Potency, µM (series often up to 53.6 µM), hits mostly inhibitors;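 note: Gal4-VP16 expression switched on by copper sulfate through the metallothionein promoter; nearly all actives have a fitted effect of over 50% in size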
Six1-Eya2 blk = blocks human Six1 binding to Eya2. actives 0.56% (n = 360,000). activity change, % (no concentration beside the values). AlphaScreen GST-Six1/His-Eya2 binding, biochemical; active compounds read low. AID 651725; in the data active = activity change below about -65%; inconclusive = mostly about -30% to -63%
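Homogeneous AlphaScreen proximity assay pairing GST-Six1 with His-tagged Eya2 (added as 5X mix: 250 nM and 500 nM) in 50 mM Tris pH 8.0, 300 mM NaCl, 1 mM TCEP. Glutathione donor and nickel acceptor beads; 1 h, 37 °C, dark.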
CtBP-E1A blk = CtBP/E1A binding inhibition; actives 0.49% (n = 340,000); AlphaScreen GST-E1A/His-CtBP binding, 1536-well; active compounds read low; activity change, % (concentration not given with the values); in the data active = activity change below about -65%; inconclusive = mostly about -30% to -63%
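In 5 uL wells, 23 nL compound meets equimolar GST-E1A and His-CtBP (5X stock 125 nM each) for 2 h, 37 °C. Beads (5X, 50 ug/mL) then 1 h, 37 °C, dark.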
p53 reactivator = restores transcriptional activity of mutant p53. H1299 p53-A138V BP100-luciferase reporter, luminescence, 24 h. Potency, µM (series often up to 92.2 µM), actives largely listed as activators. actives 0.063% (n = 320,000). AID 504706; note: nearly all actives have a fitted effect of over 45% in size
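p53-null H1299 cells stably carrying temperature-sensitive p53-A138V and a BP100-luciferase reporter were pinned with compounds (4-point, 1:5 series) and held 24 hrs at 37 deg C. Luminescence was read 10 min after detection reagent.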
RORgamma inh = ROR gamma (mouse) transcription inhibition; P51450; Drosophila S2 Gal4-RORgamma UAS-luciferase reporter, 20 h; Potency, µM (doses to about 53.6 µM), actives largely listed as inhibitors; actives 5.4% (n = 310,000); note: nearly all actives have a fitted effect of over 60% in size
Target sequence (P51450 whole entry, looked up, the tested form may be a part): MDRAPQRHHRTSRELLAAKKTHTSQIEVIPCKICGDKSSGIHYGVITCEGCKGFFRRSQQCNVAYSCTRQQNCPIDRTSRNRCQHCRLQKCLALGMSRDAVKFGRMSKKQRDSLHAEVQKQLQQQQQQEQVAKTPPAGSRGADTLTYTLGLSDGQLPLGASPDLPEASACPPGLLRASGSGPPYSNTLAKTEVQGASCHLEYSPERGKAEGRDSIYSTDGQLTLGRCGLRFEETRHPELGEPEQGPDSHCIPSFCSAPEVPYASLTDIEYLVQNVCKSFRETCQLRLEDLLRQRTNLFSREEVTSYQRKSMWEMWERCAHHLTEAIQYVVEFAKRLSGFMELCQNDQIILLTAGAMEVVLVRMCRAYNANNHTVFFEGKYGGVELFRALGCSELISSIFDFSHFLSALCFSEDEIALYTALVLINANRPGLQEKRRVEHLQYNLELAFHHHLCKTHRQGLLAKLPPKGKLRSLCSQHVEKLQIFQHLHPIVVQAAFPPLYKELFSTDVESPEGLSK
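Drosophila S2 cells stably expressing Gal4-DBD/mouse RORγ fusion under metallothionein promoter plus UAS-luciferase; compound 1 h, then 700 uM CuSO4 induction for 20 h at ambient temperature; inhibition read as reduced luminescence.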
Of the large screens only hits and unclear results are named; the others gave an inactive call. Unless noted, calls come from the whole dose curve; as a rule, active = well fitted curve in the direction sought with a large enough effect; inconclusive = small, poorly fitted or top-dose-only effect, or another doubt; inactive = no such curve, though single readings can be large; an effect the other way counts as inactive or inconclusive.

O=C(N/N=C\c1cc(Br)cs1)C1COc2ccccc2O1 (stereo unspecified)	Gal4-VP16 FLuc inconclusive, RORgamma inh 10µM
Cc1cccc(OCc2n(CC(=O)OC3CC(C)CCC3C(C)C)c3ccccc3[n+]2C)c1 (stereo unspecified)	Gal4-VP16 FLuc inconclusive, RORgamma inh inconclusive
COc1cc(CC(=O)N2CCN(C(=O)C3CCCO3)CC2)cc(OC)c1OC (stereo unspecified)	none (no result: Gal4-VP16 FLuc, RORgamma inh)
CCC(CC)c1nnc(NC(=O)c2cccc(S(=O)(=O)N3CCc4ccccc43)c2)s1	Gal4-VP16 FLuc inconclusive, RORgamma inh 16µM
O=C1CC(c2ccc3c(c2)OCO3)c2cc(O)ccc2O1 (stereo unspecified)	none (no result: Six1-Eya2 blk, CtBP-E1A blk, p53 reactivator)
COC(=O)N1CCC[C@@]2(CCN(Cc3cc(C(F)(F)F)cc(C(F)(F)F)c3)C2)C1	none (no result: Six1-Eya2 blk, CtBP-E1A blk, p53 reactivator)
CC(NC(=O)COC(=O)/C=C/c1ccc(Cl)cc1)c1ccccc1 (stereo unspecified)	none
CCCC(=O)Nc1nc(C)c(-c2csc(Nc3cc(OC)ccc3OC)n2)s1	RORgamma inh inconclusive
O=C(N/N=C1\C(=O)c2cccc3cccc1c23)c1ccc(O)cc1	Gal4-VP16 FLuc 0.32µM, RORgamma inh 0.071µM
CCCN(Cc1nc2cc(Cl)ccc2c(=O)[nH]1)C(=O)c1ccc(S(=O)(=O)N2CCCC2)cc1	none (no result: Gal4-VP16 FLuc, CtBP-E1A blk, RORgamma inh)
CN(C)S(=O)(=O)c1ccc(NC(=S)NC(=O)c2ccc(Br)o2)cc1	Gal4-VP16 FLuc inconclusive, RORgamma inh 11µM (no result: Six1-Eya2 blk, CtBP-E1A blk)
CCn1c(-c2ccc([N+](=O)[O-])cc2)n[nH]c1=S	RORgamma inh 11µM
O=C(Nc1ccc(NC(=O)C2CC2)nc1)c1ccccn1	Gal4-VP16 FLuc 7.1µM, p53 reactivator inconclusive
CC1(C(=O)NCc2ccccc2Br)CCN1Cc1ccc2ccccc2c1 (stereo unspecified)	none (no result: Gal4-VP16 FLuc, p53 reactivator, RORgamma inh)
N[C@H](C(=O)O)c1nn[nH]n1	none (no result: Six1-Eya2 blk, CtBP-E1A blk, p53 reactivator)
CCc1ccc(C2=CC(c3cc(Br)ccc3F)n3ncnc3N2)cc1 (stereo unspecified)	Gal4-VP16 FLuc 14µM, RORgamma inh inconclusive
COc1ccc2c(c1)C(c1ccc(C)cc1)CC(=O)O2 (stereo unspecified)	none (no result: Six1-Eya2 blk, CtBP-E1A blk, p53 reactivator)
Cc1ccc(OCC(=O)O/N=C(\N)Cc2ccc([N+](=O)[O-])cc2)cc1C	none
C/C(CC(=O)C(F)(F)F)=N\NC(=O)/C(C#N)=C/N(C)C	Gal4-VP16 FLuc inconclusive, RORgamma inh 8.91µM
COc1cccc(NC(=O)CSc2nnc(-c3ccc(C)cc3)o2)c1	Gal4-VP16 FLuc 13µM, p53 reactivator inconclusive, RORgamma inh inconclusive
FC(F)(F)c1cnc(NNC(=S)Nc2ccc(Cl)cc2)c(Cl)c1	Gal4-VP16 FLuc 7.9µM, RORgamma inh 5.6µM
Cc1ccc(C)c(S(=O)(=O)ON2C(=O)c3ccccc3C2=O)c1	Gal4-VP16 FLuc 11µM, RORgamma inh inconclusive
C=CCNC(=O)c1ccc(N(Cc2ccccc2)S(C)(=O)=O)cc1	none (no result: CtBP-E1A blk, p53 reactivator)
CC12CCC(=O)N1C(C(=O)NCc1ccc(Cl)cc1Cl)CS2 (stereo unspecified)	none (no result: Gal4-VP16 FLuc, RORgamma inh)
Cc1cc2nc(/N=C(\N)NC(=O)C(C)C)nc(C)c2cc1C	none
O=C(O)c1ncsc1-c1ccccc1	none
Cc1nn(CC(=O)Nc2nnc(C(C)C)s2)c(=O)c2ccccc12	none
CCOCCCN1CN(Cc2ccccc2)CNC1=S	Gal4-VP16 FLuc 3.55µM, RORgamma inh 2.51µM
O=C1CCCN1CCC1CCN(C2CC(=O)N(Cc3ccc(N4CCCC4=O)cc3)C2=O)CC1 (stereo unspecified)	Gal4-VP16 FLuc inconclusive, RORgamma inh 7.08µM
C/C(=C\C(=O)c1ccccc1)NNC(=O)c1ccc(Cl)cc1	Gal4-VP16 FLuc 4.5µM, RORgamma inh 7.1µM (no result: p53 reactivator)
CC(C)(C)NC(=O)CCN(/N=C/c1ccncc1)C1=NS(=O)(=O)c2ccccc21	Six1-Eya2 blk -68, CtBP-E1A blk -82
COc1ccc(-n2c(-c3ccc(Br)cc3)n[nH]c2=S)cc1	Gal4-VP16 FLuc 2.5µM, RORgamma inh 2.2µM (no result: p53 reactivator)
CC1CCN(c2nc3ccc(C(=O)N4CCN(Cc5ccc6c(c5)OCO6)CC4)cc3s2)CC1	Gal4-VP16 FLuc 7.08µM, RORgamma inh inconclusive
Cc1cc(C)cc(OCC(=O)NNC(=O)c2ccccn2)c1	Six1-Eya2 blk -68, p53 reactivator inconclusive (no result: Gal4-VP16 FLuc, CtBP-E1A blk, RORgamma inh)
COc1ccccc1C(=O)NNC(=O)c1cccc(F)c1	Gal4-VP16 FLuc 10µM, RORgamma inh 10µM
COc1cccc([C@@H]2Oc3ccc(Br)cc3C(=O)[C@H]2O)c1	none (no result: Six1-Eya2 blk, CtBP-E1A blk, p53 reactivator)
O=C(Cn1cnc2ccccc21)N/N=C/C(Br)=C/c1ccccc1	Gal4-VP16 FLuc inconclusive, CtBP-E1A blk -83, p53 reactivator inconclusive, RORgamma inh inconclusive
N#Cc1ccc(C23CC4(C2)[C@H](CN(CC2CCCCC2)[C@@H]4c2ccccc2)C3c2ccc(Cl)nc2)cc1 (stereo partly specified)	none
CCOC(=O)N1CCC(N2C(=O)c3ccc(C(=O)Nc4cccc(OC)c4)cc3C2=O)CC1	none (no result: CtBP-E1A blk)
CC(C)c1cc(C(=O)N/N=C/c2c[nH]c3ccccc23)n[nH]1	none
CC(C)CC(=O)NC(=S)NCCc1ccccc1	Gal4-VP16 FLuc 7.94µM, RORgamma inh 1.78µM
O=C(O)CCC(=O)N1CCN(S(=O)(=O)c2ccc3ccccc3c2)CC1	none
O=C(NC12CC3CC(CC(C3)C1)C2)c1ccc(N2CCNCC2)c([N+](=O)[O-])c1	none
O=c1[nH]c(N/N=C/c2ccc(O)cc2)nc2ccccc12	Six1-Eya2 blk inconclusive, CtBP-E1A blk -68, p53 reactivator inconclusive, RORgamma inh inconclusive
Brc1ccc(-n2cc(-c3ccccc3)c3c(NN4CCOCC4)ncnc32)cc1	Gal4-VP16 FLuc inconclusive, RORgamma inh 6.3µM
Sc1oc(-c2ccccc2)cc1C=Nc1ccccc1	Gal4-VP16 FLuc 18µM, Six1-Eya2 blk -71, CtBP-E1A blk -73, p53 reactivator inconclusive, RORgamma inh 13µM
CCN1C(=O)[C@H]2[C@H]3[C@H](O)[C@H](O)C/C(=N/OC[C@@H](O)[C@H]4O[C@H]5OC(C)(C)O[C@H]5[C@@H]4O)[C@@H]3CC[C@@H]2C1=O	none (no result: Six1-Eya2 blk, CtBP-E1A blk, p53 reactivator)
Cc1ccc(O)c(-c2cc(C(F)(F)C(F)F)[nH]n2)c1	none
Cc1ccc2oc(Nc3nc(C)cc(C)n3)nc2c1	p53 reactivator inconclusive
CCOC(=O)C1CCN(C(=O)CCC2CCCC2)CC1	none (no result: CtBP-E1A blk)
C[C@H](NC(=O)c1ccccc1)C(=O)Nc1nc(-c2ccccn2)cs1	Six1-Eya2 blk -84, CtBP-E1A blk -81
O=C(N/N=C/c1cccc([N+](=O)[O-])c1)c1cc(-c2ccccc2)nc2ccccc12	none (no result: CtBP-E1A blk)
Cc1ccccc1S(=O)(=O)NNC(=O)C(=O)NNc1ccccn1	Six1-Eya2 blk -81.7, CtBP-E1A blk -71.2
